Results reported in the supplement of paper PMC9694430.

Assays:
Test in all cases: thermal shift delta Tm vs DMSO control; higher = stronger stabilization (binding)
Settings in all cases: 12.5 µM; protein concentration 2 µM
LOC_OS02G45750-cb003 = system: LOC_OS02G45750-cb003
In short: (§1)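 Rice kinase domain constructs, made in E. coli and purified, were placed in 96-well plates at 2 μM in 19.5 μl of 100 mM potassium phosphate pH 7.5, 150 mM NaCl, 10% glycerol and 5 × SYPRO Orange, with compound in DMSO. A temperature ramp from 25°C to 95°C at 0.05°C/s was used for differential scanning fluorimetry. The melting temperature shift is a triplicate mean compared with DMSO-only protein, derived from Boltzmann fits.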

LOC_OS02G54510-cb004 = system: LOC_OS02G54510-cb004
In short: as §1

LOC_OS03G04050-cb001 = system: LOC_OS03G04050-cb001
In short: as §1

LOC_OS03G12390-cb001 = system: LOC_OS03G12390-cb001
In short: as §1

LOC_OS03G27990-cb004 = system: LOC_OS03G27990-cb004
In short: as §1

LOC_OS03G50450-cb001 = system: LOC_OS03G50450-cb001
In short: as §1

LOC_OS03G50810-cb003 = system: LOC_OS03G50810-cb003
In short: as §1

LOC_OS04G35114-cb001 = system: LOC_OS04G35114-cb001
In short: as §1

LOC_OS04G38480-cb003 = system: T1, LOC_OS04G38480-cb003
T1 sequence (whole entry): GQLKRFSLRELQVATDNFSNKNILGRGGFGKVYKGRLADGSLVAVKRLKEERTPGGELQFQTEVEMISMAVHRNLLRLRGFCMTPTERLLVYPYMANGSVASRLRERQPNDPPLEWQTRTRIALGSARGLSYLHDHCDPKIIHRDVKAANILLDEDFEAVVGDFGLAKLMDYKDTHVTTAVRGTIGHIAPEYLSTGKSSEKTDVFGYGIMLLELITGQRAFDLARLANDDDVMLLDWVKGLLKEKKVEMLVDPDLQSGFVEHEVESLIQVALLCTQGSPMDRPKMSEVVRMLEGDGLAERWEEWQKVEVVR
In short: as §1

LOC_OS04G41100-cb001 = system: T2, LOC_OS04G41100-cb001
T2 sequence (whole entry): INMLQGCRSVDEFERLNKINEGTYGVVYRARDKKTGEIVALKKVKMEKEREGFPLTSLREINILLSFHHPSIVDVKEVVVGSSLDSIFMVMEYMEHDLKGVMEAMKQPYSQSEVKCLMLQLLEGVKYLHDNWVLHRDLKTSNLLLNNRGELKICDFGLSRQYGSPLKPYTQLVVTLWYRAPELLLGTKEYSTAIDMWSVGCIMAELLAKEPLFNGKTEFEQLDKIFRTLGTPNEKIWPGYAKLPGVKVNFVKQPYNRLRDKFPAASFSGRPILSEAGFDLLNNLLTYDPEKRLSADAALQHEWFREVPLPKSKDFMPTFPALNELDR
In short: as §1

LOC_OS04G57630-cb004 = system: LOC_OS04G57630-cb004
In short: as §1

LOC_OS05G07850-cb002 = system: LOC_OS05G07850-cb002
In short: as §1

LOC_OS05G16824-cb004 = system: LOC_OS05G16824-cb004
In short: as §1

LOC_OS05G28520-cb001 = system: LOC_OS05G28520-cb001
In short: as §1

LOC_OS05G30820-cb001 = system: LOC_OS05G30820-cb001
In short: as §1

LOC_OS05G43570-cb004 = system: LOC_OS05G43570-cb004
In short: as §1

LOC_OS06G16330-cb003 = system: LOC_OS06G16330-cb003
In short: as §1

LOC_OS06G22820-cb001 = system: T3, LOC_OS06G22820-cb001
T3 sequence (whole entry): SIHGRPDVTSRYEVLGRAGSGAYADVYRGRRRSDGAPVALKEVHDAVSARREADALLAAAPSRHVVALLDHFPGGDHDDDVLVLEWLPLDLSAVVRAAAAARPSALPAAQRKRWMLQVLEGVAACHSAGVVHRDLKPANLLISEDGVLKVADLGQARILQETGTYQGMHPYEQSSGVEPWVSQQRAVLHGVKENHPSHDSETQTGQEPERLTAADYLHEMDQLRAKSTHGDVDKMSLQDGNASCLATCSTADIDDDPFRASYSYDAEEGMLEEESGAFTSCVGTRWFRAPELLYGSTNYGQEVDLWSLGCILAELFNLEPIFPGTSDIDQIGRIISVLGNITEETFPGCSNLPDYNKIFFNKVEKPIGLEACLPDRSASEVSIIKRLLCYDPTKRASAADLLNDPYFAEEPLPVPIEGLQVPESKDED
In short: as §1

LOC_OS07G06570-cb004 = system: LOC_OS07G06570-cb004
In short: as §1

LOC_OS07G07230-cb001 = system: LOC_OS07G07230-cb001
In short: as §1
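Also: purified Escherichia coli-expressed rice kinase domain construct.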

LOC_OS06G16330-cb003, sequence (as listed by the source): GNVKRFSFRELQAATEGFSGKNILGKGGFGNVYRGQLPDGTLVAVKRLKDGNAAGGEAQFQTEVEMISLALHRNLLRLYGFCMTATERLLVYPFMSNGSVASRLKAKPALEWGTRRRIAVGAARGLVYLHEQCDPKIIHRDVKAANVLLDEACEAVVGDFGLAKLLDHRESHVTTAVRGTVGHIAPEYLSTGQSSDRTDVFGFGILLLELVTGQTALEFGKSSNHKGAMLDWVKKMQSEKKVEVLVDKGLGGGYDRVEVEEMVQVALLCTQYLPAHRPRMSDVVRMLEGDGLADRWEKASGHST

SMILES	thermal shift delta Tm (LOC_OS02G45750-cb003) [°C]	thermal shift delta Tm (LOC_OS02G54510-cb004) [°C]	thermal shift delta Tm (LOC_OS03G04050-cb001) [°C]	thermal shift delta Tm (LOC_OS03G12390-cb001) [°C]	thermal shift delta Tm (LOC_OS03G27990-cb004) [°C]	thermal shift delta Tm (LOC_OS03G50450-cb001) [°C]	thermal shift delta Tm (LOC_OS03G50810-cb003) [°C]	thermal shift delta Tm (LOC_OS04G35114-cb001) [°C]	thermal shift delta Tm (LOC_OS04G38480-cb003) [°C]	thermal shift delta Tm (LOC_OS04G41100-cb001) [°C]	thermal shift delta Tm (LOC_OS04G57630-cb004) [°C]	thermal shift delta Tm (LOC_OS05G07850-cb002) [°C]	thermal shift delta Tm (LOC_OS05G16824-cb004) [°C]	thermal shift delta Tm (LOC_OS05G28520-cb001) [°C]	thermal shift delta Tm (LOC_OS05G30820-cb001) [°C]	thermal shift delta Tm (LOC_OS05G43570-cb004) [°C]	thermal shift delta Tm (LOC_OS06G16330-cb003) [°C]	thermal shift delta Tm (LOC_OS06G22820-cb001) [°C]	thermal shift delta Tm (LOC_OS07G06570-cb004) [°C]	thermal shift delta Tm (LOC_OS07G07230-cb001) [°C]
O=C(Nc1c[nH]nc1-c1nc2ccc(CN3CCOCC3)cc2[nH]1)NC1CC1	8.3	2.96	1.22	7.72	6.08	3.92	6.02	5.39	3.78	8.54	3.7	14.2	14.9	0.46	4.77	1.2	10.7	0.86	0.71	0.15
Cc1nc2c(-c3cnc(N)nc3)nc(N3CCOCC3)nc2n1C(C)C	0.88	0.46	0.51	0.59	0.15	0.73	0.44	1.59	–	–	0.5	2.64	0.17	0.5	0.32	–	–	–	1.35	-0.09
Cc1ncc(CO)c(CO)c1O [Pyridoxine]	0.81	-0.02	0.53	-0.09	0.25	0.62	0.03	-0.36	0.12	0.24	-0.04	0.43	–	-0.11	0.06	0.36	-0.45	0.67	1.06	0.72
C[C@@H](Oc1ccc2[nH]nc(/C=C/c3cnn(CCO)c3)c2c1)c1c(Cl)cncc1Cl	13.1	7.93	0.05	10.5	9.48	6.65	6.58	12.3	5.56	1.48	8.94	16	12.1	1.22	6.07	0.92	15.1	-0.35	0.87	0.66
Cc1ccccc1-n1c(Cn2nc(-c3cccc(O)c3)c3c(N)ncnc32)nc2cccc(C)c2c1=O	-2.16	-0.05	-0.24	-0.5	–	0.05	0.27	0.34	–	–	–	0.71	-1.12	0.91	0.79	0.31	–	–	–	1
Nc1ccc(C(=O)Nc2cccc(-c3nc(N4CCOCC4)c4oc5ncccc5c4n3)c2)cn1	0.01	0.01	1.54	0.36	0.09	0.25	0.09	0.9	0.66	0.52	1.19	1.25	-3.13	0.31	0.83	0.15	0.32	0.39	0.88	-0.01
